Over roughly 33,000 sequences, “E-score (-0.5 to 0.5)” has its median near -0.0034; the highest 2% begin near 0.25. This is one part of a sample in which the highest values are shown more often than they occur.
These sequences were tested against T1, Yap3 (UniProt P38749) (assay: PBM E-score (8-mer binding enrichment) (E-score (-0.5 to 0.5)); higher = stronger / more preferred TF binding). Details: protein concentration: 100 nM; construct: GST-full length.
T1 sequence: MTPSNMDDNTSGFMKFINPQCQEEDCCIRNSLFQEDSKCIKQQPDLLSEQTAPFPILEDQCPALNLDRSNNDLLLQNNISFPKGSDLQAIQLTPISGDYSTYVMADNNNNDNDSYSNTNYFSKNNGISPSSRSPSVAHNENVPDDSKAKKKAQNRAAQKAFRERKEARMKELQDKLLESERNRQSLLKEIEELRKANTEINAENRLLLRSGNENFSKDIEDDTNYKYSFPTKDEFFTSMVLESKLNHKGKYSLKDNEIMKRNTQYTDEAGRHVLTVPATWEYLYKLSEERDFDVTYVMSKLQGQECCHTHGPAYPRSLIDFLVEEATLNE
Experimental: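 Universal 'all 10-mer' protein binding microarrays (Agilent AMADID 015681) probed with GST-tagged S. cerevisiae TFs (full-length or DBD) made by in vitro transcription/translation (PURExpress), about 100-200 nM. Bound TF was detected with fluorescent anti-GST. Each ungapped 8-mer (which stands for itself and its reverse complement) is scored by the PBM enrichment score (E-score), a modified Wilcoxon-Mann-Whitney statistic from -0.5 to +0.5, computed with the Universal PBM Analysis Suite. Scale: above 0.35 generally sequence-specific binding.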

Row | Sequence | PBM E-score
1 | ATATTTAC | 0.208
2 | AGCCCTAG | -0.106
3 | GCCTAACC | -0.151
4 | GTAAATAC | 0.0284
5 | AAAATTAC | 0.273
6 | TCAACTGA | 0.0958
7 | GTTACTAA | 0.339
8 | ATTTTATA | 0.331
9 | GTTCGTAA | 0.192
10 | ACGTAAAA | 0.198
11 | ATATGATA | 0.264
12 | CGTTGATC | 0.0509
13 | ATAATAAC | 0.173
14 | AATTTCGA | -0.00117
15 | GTAAAATA | 0.117
16 | AATTATTG | 0.195
17 | CGTAATTA | 0.335
18 | AATATTAA | 0.346
19 | GCCCACAA | -0.141
20 | AAGTCCGC | -0.104
21 | AAAGGTCT | -0.0778
22 | CTAGATCC | -0.0756
23 | AATAAATT | 0.186
24 | AACGGCGG | -0.208
25 | TGATAACA | 0.258

Row | Sequence | PBM E-score
26 | AATAAAAA | 0.27
27 | CTGCTCCA | -0.0981
28 | CGTTGAAC | -0.07
29 | AATTTGCG | 0.0563
30 | AAGGGTGA | -0.0745
31 | ACCACTGC | -0.048
32 | AGCTGGAA | -0.178
33 | AAATAAAT | 0.241
34 | AATGATTA | 0.325
35 | AATATATG | 0.304
36 | TAATATAA | 0.344
37 | CTTTGACC | 0.0628
38 | CTACATTA | 0.11
39 | ATCCGTTA | 0.284
40 | ATATCACG | 0.181
41 | GACTAAAA | 0.0994
42 | AACTGATT | -0.0243
43 | AAATTTAT | 0.144
44 | AATATTGC | 0.202
45 | AGAGAGCC | -0.201
46 | ACATCCAT | 0.0624
47 | ATTAGATA | 0.178
48 | AACTTTAA | 0.234
49 | CTTGTCCA | -0.0307
50 | GTGATTTA | 0.261

Row | Sequence | PBM E-score
51 | TATAAAAA | 0.265
52 | CGCTACTA | 0.264
53 | ACTTTATC | 0.169
54 | AAGAACAA | 0.267
55 | GTATTTTA | 0.0831
56 | CATACTGA | 0.136
57 | AAATTCGG | 0.153
58 | CATTACAC | 0.205
59 | CTTCGTAA | 0.141
60 | CATGTGGC | 0.0138
61 | CTTGAATA | 0.113
62 | AACGAGGA | 0.0742
63 | AAAATCCA | 0.28
64 | ACTCTGCC | -0.104
65 | GCTGAAAC | -0.0804
66 | GTTATAAA | 0.283
67 | ACTATATA | 0.328
68 | CTTTTACC | 0.197
69 | CTCGAACC | -0.0728
70 | ATTTATTC | 0.212
71 | AACCAGGC | -0.00725
72 | AATTAATT | 0.211
73 | ATAATTTA | 0.303
74 | CAATCAAA | 0.0584
75 | GATTTCCC | 0.124

Row | Sequence | PBM E-score
76 | ACCTGAAG | 0.00792
77 | AAGATAAA | 0.286
78 | GAAGACGC | -0.0463
79 | AATTATAC | 0.26
80 | AAACTAAC | 0.232
81 | ACACCCTG | -0.133
82 | AGAGTTAG | -0.0808
83 | CCGCTAGG | -0.128
84 | CGCTACTC | -0.112
85 | ATATTAAG | 0.0834
86 | ATGCGCAC | 0.0993
87 | AAATTAGG | 0.196
88 | CTATCTCA | -0.0511
89 | CAAGGGGG | -0.226
90 | GGAAAAAC | 0.3
91 | CGGTAATA | 0.202
92 | CCAGCCCG | -0.258
93 | CTGAAATA | 0.165
94 | ACGTAGTG | 0.0166
95 | ATAATTTG | 0.294
96 | CGTATTAC | 0.231
97 | GAGCTAAC | 0.0153
98 | AGCGAGAA | -0.0207
99 | TAGGAGAA | -0.178
100 | AATATGAC | 0.223

Row | Sequence | PBM E-score
101 | GTATCCGA | -0.0824
102 | GTCAGCAC | -0.0445
103 | AGAGAATA | 0.208
104 | AATATCAG | 0.121
105 | AGTTAATA | 0.264
106 | AATCCTCT | -0.127
107 | GGATATTA | 0.0994
108 | ACTAGCGC | 0.0683
109 | AGAATAAA | 0.261
110 | ACTCGCAC | -0.0984
111 | AAATTGTC | 0.154
112 | GGGCTGCA | -0.195
113 | CAAAACTA | 0.223
114 | AGTATAAG | 0.193
115 | GACTTTGA | 0.00307
116 | CTAAATTA | 0.212
117 | ATTATTTC | 0.302
118 | TATGGTCA | 0.0184
119 | GCATAACA | 0.157
120 | ACTTATTA | 0.263
121 | GACATACA | 0.256
122 | CTGGTATA | -0.0636
123 | CCAGTTAA | 0.143
124 | AATTACGC | 0.208
125 | AAACTAAA | 0.261

Row | Sequence | PBM E-score
126 | AGCTTGAC | -0.0896
127 | AGACCATA | 0.156
128 | ATCAGGCA | -0.0855
129 | CACGCGAA | -0.0244
130 | GAGTGGAA | 0.0318
131 | ACGGCGCA | 0.0681
132 | ACGCGAGT | 0.087
133 | CAAAAATA | 0.332
134 | CAATTTCA | 0.0657
135 | ATTTAAGG | 0.0621
136 | TAATAAAA | 0.324
137 | TAAGGCAA | 0.0224
138 | AGAGCTCC | -0.275
139 | AATCGACC | -0.00549
140 | AACATAAA | 0.156
141 | ATTCTGGA | 0.132
142 | CATTAGAA | 0.123
143 | CCAACTCC | 0.117
144 | GACAGGTC | -0.226
145 | ACCTTCAC | 0.00082
146 | GATTATTA | 0.198
147 | CATCTACG | -0.0208
148 | GAAAACAA | 0.199
149 | AAATATTT | 0.249
150 | CAGCGACG | -0.0734

Row | Sequence | PBM E-score
151 | ACACGTAT | 0.0936
152 | ACATAACT | 0.192
153 | GTCGGAAA | 0.263
154 | CGTCTGAA | -0.104
155 | AAGAGCAC | -0.0358
156 | ATAGGTTA | 0.0929
157 | AAAATTTA | 0.0414
158 | AATTGTTC | 0.257
159 | AATTGGGT | 0.331
160 | CGACTCCG | -0.24
161 | AGAACACG | 0.0921
162 | CATAAAAA | 0.186
163 | AATGCATT | 0.258
164 | CGTACCAA | 0.21
165 | TCGATTAA | 0.308
166 | ATACGTAC | 0.0322
167 | GGACCAAC | -0.182
168 | AAATTACG | 0.172
169 | AAAATAAG | 0.271
170 | CAACATAG | 0.144
171 | ATATATAT | 0.231
172 | ATTAATTA | 0.241

— the supplement of paper PMC3334620
